Experimental data: the supplement of paper PMC13380429
Structures can show the parent of a compound that is named as a salt. A number with no mark means an inactive call.

System: Vero E6 infected with SARS-CoV-2
Assay: inhibition of SARS-CoV-2 cytopathic effect; higher = more antiviral protection, active = above 15
Conditions: 48 h

Structure (SMILES)	inhibition of SARS-CoV-2 cytopathic effect (1 nM) [%]	inhibition of SARS-CoV-2 cytopathic effect (8.33 nM) [%]	inhibition of SARS-CoV-2 cytopathic effect (100 nM) [%]	inhibition of SARS-CoV-2 cytopathic effect (833.33 nM) [%]	inhibition of SARS-CoV-2 cytopathic effect (10000 nM)
COC(=O)[C@H](Cc1cccc(C(=N)N)c1)[C@@H](C)NC(=O)c1ccc(-c2cc[n+]([O-])cc2)cc1 [otamixaban]	-2.31	-2.54	-1.48	-0.51	-3.22%
CN1CC(=O)N=C1NC(=O)Nc1cccc(Cl)c1 [fenobam]	0.79	2.12	0.63	1.08	-0.64%
Oc1ccc(OCc2ccccc2)cc1 [monobenzone]	-1.3	-1.35	-0.07	-0.61	-2.93%
NC(=O)c1nc(F)cnc1O [Favipiravir]	-0.26	1.4	-0.55	1.38	-0.22%
CN1CCN(c2cc(-c3ccccc3)nc(N)n2)CC1	2.02	3.76	2.45	4.99	2.49%
Cc1sc2c(c1C)C(c1ccc(Cl)cc1)=N[C@@H](CC(=O)Nc1ccc(OCCOCCOCCOCCNc3cccc4c3C(=O)N(C3CCC(=O)NC3=O)C4=O)cc1)c1nnc(C)n1-2 (stereo not given in full)	-0.01	-1.32	-2.57	1.39	-3.1%
C=C(c1ccc(C(=O)O)cc1)c1cc2c(cc1C)C(C)(C)CCC2(C)C [bexarotene]	-0.21	-0.07	0.42	0.85	0.03%
O=c1[nH]c2cc(C(F)(F)F)c(N3CCOCC3)cc2n(CP(=O)(O)O)c1=O	0.45	0.83	-1.59	1.35	-2.92%
COC(=O)C1=C(C)NC(C)=C(C(=O)OC(C)C)[C@@H]1c1cccc2nonc12 [isradipine]	0.75	2.79	1.21	2.05	1.88%
CC1(C)Oc2ccc(C#N)cc2[C@@H](N2CCCC2=O)[C@@H]1O [levcromakalim]	0.65	1.1	0.31	1.22	2.06%
O=c1[nH]c(=O)n([C@H]2C[C@H](O)[C@@H](CO)O2)cc1Br [broxuridine]	1.7	1.06	1.08	3.59	0.04%
N#CC(=C(/N)Sc1ccccc1N)/C(C#N)=C(/N)Sc1ccccc1N	-0.64	0.76	2.1	-3.9	-8.7%
CCC[C@H](N[C@H]1CCc2cc(F)cc(F)c2C1)C(=O)Nc1cn(C(C)(C)CNCC(C)(C)C)cn1	2.54	-2.77	-1.3	-9.66	-10.1%
CN[C@H]1CN(c2ccc3c(=O)c(C(=O)O)cn(-c4nccs4)c3n2)C[C@@H]1OC [voreloxin]	0.95	-1.14	2.62	-0.72	0.56%
COc1cccc2c1c(O)c(C(=O)N(C)c1ccc(C(F)(F)F)cc1)c(=O)n2C [tasquinimod]	1.2	3.29	1.4	1.35	1.05%
c1ccc(CN2CCC3(CCc4ccccc43)CC2)cc1	-1.07	-1.48	0.06	1.63	0.48%
COc1cc2c(NC3CCN(CC4CCCCC4)CC3)nc(N3CCCN(C(C)C)CC3)nc2cc1OCCCN1CCCCC1	0.74	-1.71	-3.06	0.36	-20.7%
CCC(CC)Nc1cc(C)nc(Oc2c(C)cc(C)cc2C)c1C	-0.56	0.65	-1.28	0.01	-1.59%
COc1cc(C(=O)NS(=O)(=O)c2ccccc2C)ccc1Cc1cn(C)c2ccc(NC(=O)OC3CCCC3)cc12 [zafirlukast]	-1.22	-0.73	0.48	0.88	-2.73%
N#Cc1c(N(CC(=O)O)CC(=O)O)sc(C(=O)O)c1CC(=O)O [Strontium Ranelate]	1.28	2.01	0.58	5.99	1.75%

Structure (SMILES)	inhibition of SARS-CoV-2 cytopathic effect (1 nM) [%]	inhibition of SARS-CoV-2 cytopathic effect (8.33 nM) [%]	inhibition of SARS-CoV-2 cytopathic effect (100 nM) [%]	inhibition of SARS-CoV-2 cytopathic effect (833.33 nM) [%]	inhibition of SARS-CoV-2 cytopathic effect (10000 nM)
CC(C)C[C@H](NC(=O)OCc1ccccc1)C(=O)N[C@@H](C[C@@H]1CCNC1=O)C(O)S(=O)(=O)O (stereo not given in full) [GC376 sodium]	0.45	-0.81	0.28	-0.83	70.6% (active)
COC[C@H]1OC(=O)c2coc3c2[C@@]1(C)C1=C(C3=O)[C@@H]2CCC(=O)[C@@]2(C)C[C@H]1OC(C)=O [wortmannin]	-3.55	-1.71	-2.28	-4.43	-2.83%
Nc1nc(NC2CC2)c2ncn([C@H]3C=C[C@@H](CO)C3)c2n1	-0.53	-0.06	0.24	0.84	0.33%
O=[N+]([O-])O[C@@H]1CO[C@H]2[C@@H]1OC[C@@H]2O [isosorbide-mononitrate]	-2.43	-1.06	-1.7	2.64	1.45%
N[C@@H](C[C@@H](F)C(=O)O)C(=O)O	0.4	1.43	2.09	-2.92	-1.49%
C[N+](C)(C)CCCCCC[N+](C)(C)C [hexamethonium]	-0.33	1.65	0.44	-0.93	-1.17%
O=c1[nH]cc(F)c(=O)[nH]1 [5-fluorouracil]	0.75	1.63	1.29	0.37	1.52%
Nc1ncnc2c1ncn2[C@@H]1O[C@H](CO)C[C@H]1O [cordycepin]	-1.1	0.92	1.03	-0.81	-3.28%
CC(=O)OC/C=C(C)/C=C/C=C(C)/C=C/C1=C(C)CCCC1(C)C [retinyl-acetate]	-1.78	0.37	-0.15	1.34	0.15%
Cn1c(=O)c2c(ncn2CC2OCCO2)n(C)c1=O [doxofylline]	-0.49	-2.41	-0.01	-1.59	-0.77%
O=C(O)c1ccc(-c2ccc3cc(O)c(C45CC6CC(CC(C6)C4)C5)cc3c2)cc1	5.35	1.59	3.64	3.49	5.63%
Cc1nc2ccc(NC(=O)Nc3ccnc4cccnc34)cc2o1	0.35	0.06	2.76	-0.56	-0.97%
CS(=O)(=O)c1ccc(Oc2cc(F)cc(C#N)c2)c2c1[C@H](O)C(F)(F)C2	0.26	2.61	0.38	-1.3	0.01%
Cc1c(C)c2c(c(C)c1O)CCC(C)(C)O2	0.77	-0.34	2.33	4.37	-5.56%
C[C@@H](CN)CC(=O)O [3-methyl-GABA]	0.49	0.52	1.28	1.08	-0.34%
CO/N=C(\C(=O)N[C@@H]1C(=O)N2C(C(=O)O)=C(Cn3ccc(=N)n3CCO)CS[C@H]12)c1csc(N)n1 [Cefoselis sulfate]	0.33	-3.45	-1.18	-1.56	1.21%
Cc1cccc(C)c1NC1=NCCCS1 [xylazine]	1.43	1.2	1.06	-1.24	-0.19%
O=C(Oc1ccccc1)c1ccccc1O [phenyl-salicylate]	-7.58	-2.22	-0.85	3.43	5.08%
Nc1ncnc2c1nc(Br)n2[C@@H]1O[C@@H]2COP(=O)(O)O[C@H]2[C@H]1O [8-bromo-cAMP]	2.13	0.61	1.53	-1.33	-0.37%
Cc1cn([C@H]2C[C@H](N=[N+]=[N-])[C@@H](CO)O2)c(=O)[nH]c1=O [zidovudine]	3.53	3.15	6.14	2.68	-0.41%
